Our source for the max response and Potency values is PubChem BioAssay AID651814 (National Center for Advancing Translational Sciences (NCATS), 2012).

Out of some 2,100 compounds screened, about 590 (28%) were called active. Inconclusive results (about 42%) are left out. Calls come from the whole dose curve; as a rule, active = well fitted inhibition curve with a large enough effect; inconclusive = small, poorly fitted or top-dose-only effect; inactive = flat fitted curve, though single readings scatter. This is one part of the list.
Potency is the fitted concentration of half-maximal effect.

The target in this experiment is DNA dC->dU-editing enzyme APOBEC-3F (Homo sapiens) (UniProt Q8IUX4). In words: qHTS for inhibitors of Vif-A3F interactions: Cherry picks.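 For max response: % of control where 0% means no effect; active compounds raise eYFP fluorescence by blocking Vif-driven A3F loss.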 Note: nearly all actives have a fitted effect of over 70% in size. As to conditions: HeLa A3F-eYFP + Vif (tagged APOBEC3F with the HIV-1 protein that degrades it), eYFP fluorescence, 24 h. The method in brief: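 Read-out: yellow fluorescence (ex 488 nm, em 500-530 nm) by laser-scanning cytometer after 24 h compound exposure, several concentrations, at 37 deg C. Cells: HeLa line stably co-expressing Vif and C-terminally eYFP-tagged A3F; MG132 served as positive control.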
Chain of DNA dC->dU-editing enzyme APOBEC-3F (Homo sapiens) (Q8IUX4 whole entry, looked up): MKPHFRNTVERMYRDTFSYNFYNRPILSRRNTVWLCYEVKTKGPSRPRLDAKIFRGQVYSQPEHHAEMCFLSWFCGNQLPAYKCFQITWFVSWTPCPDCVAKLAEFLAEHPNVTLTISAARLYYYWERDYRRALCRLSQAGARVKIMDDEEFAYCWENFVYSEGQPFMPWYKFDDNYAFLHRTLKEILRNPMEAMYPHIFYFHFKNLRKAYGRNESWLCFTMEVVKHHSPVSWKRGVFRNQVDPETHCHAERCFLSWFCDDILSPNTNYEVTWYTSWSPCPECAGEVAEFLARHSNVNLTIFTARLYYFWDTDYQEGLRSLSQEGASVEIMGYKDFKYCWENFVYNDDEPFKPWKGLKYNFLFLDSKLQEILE
In general terms: qHTS replaces the single test concentration by a dilution series.
Regarding `CC(=O)n1cc(/C=N/NC(=O)c2sc(C)nc2C)c2ccccc21`, the max response was -21.7% (inactive).

In the case of `Cc1ccc(NC(=S)Nc2ccccn2)c(C)c1`, the max response is 1.92% (inactive).

For `C=C(C)CNC(=S)N/N=C1\CCCCc2ccccc21`, the max response is 0.867% (inactive).

On to `COc1ccccc1CCC(=O)Nc1ccc2c(c1)c(=O)n(C)n2Cc1ccc(F)cc1`, for which the max response is -22.3% (inactive).

As to `C=CCSc1nc2sc3c(c2c(=O)n1CC)CCC3`, the max response is -3.63% (inactive).

Take `Cc1noc(C)c1C(=O)OCC(=O)Nc1ccccc1SCC#N`: the max response is -24.1% (inactive).

Turning to `CCOC(=O)Cn1c(=O)c(-c2cc(Br)ccc2N)nc2ccccc21`, the Potency is 8.2 µM (active).

As to `COc1ccc(/C=c2\s/c(=C/C(=O)c3ccc(C)cc3)[nH]c2=O)c(OC)c1`, the Potency was 18.4 µM (active).

In the case of `COc1ccc2c(n1)Sc1nc3ccccc3nc1N2`, the Potency is 4.11 µM (active).

For `CC(=O)/C(=C\N(C)C)Sc1ccc(Cl)cc1`, the max response is 1.31% (inactive).

For the compound `CCS(=O)(=O)C1=NN2C(=N)/C(=C\c3ccc(SCc4ccco4)o3)C(=O)N=C2S1`, the max response is -0.189% (inactive).

On to `CCOc1c(Cl)cc(/C=N/NC(N)=S)cc1OC`, for which the max response was -28.8% (inactive).

As to `COc1ccc(-c2cc(-c3nnc(COC(=O)c4ccncc4)o3)c3ccccc3n2)cc1OC`, the max response is 2.21% (inactive).

On to `CC1(C)Cc2ccccc2C2CC(O)C(=O)N21` (stereo unspecified), for which the max response was -21.2% (inactive).

With `N#C/C(=C/c1cccs1)c1ccccn1`, the Potency is 17.7 µM (active).

For the compound `Cc1ccc2nc(/C(C#N)=C/c3ccc(-c4ccccc4C(=O)O)o3)[nH]c2c1`, the max response was -7.06% (inactive).

Take `CN1/C(=C\C=C(/C#N)C(=O)Nc2ccc(Cl)cc2)C(C)(C)c2ccccc21`: the Potency was 3.14 µM (active).

For the compound `Cc1sc(-c2cc3c([nH]c2=O)CC(c2ccccc2)CC3=O)nc1-c1ccc(Cl)cc1` (stereo unspecified), the Potency is 1.84 µM (active).

`CCN1CCc2c(sc(-n3cccc3)c2C(C)NC(=O)Nc2ccc(C(=O)OC)cc2)C1` (stereo unspecified): the max response was 0.47% (inactive).

Turning to `CCOc1ccccc1N1CC(c2nc3ccccc3n2Cc2c(C)cc(C)cc2C)CC1=O` (stereo unspecified), the max response was -7.39% (inactive).

Take `Cc1cc(N/N=C/c2ccc(O)cc2O)nc(-n2nc(C)cc2C)n1`: the max response was 2.91% (inactive).

With `CC1(C(=O)Nc2ccc3c(c2)OCO3)Cc2c(-c3ccccc3)ccnc2O1` (stereo unspecified), the max response is -25.3% (inactive).

With `Cc1cccc(CSc2cccc3cccnc23)c1`, the max response was 2.73% (inactive).

Consider `C(=C\c1c[nH]c2ccccc12)/c1ccc2ccccc2n1`, for which the Potency is 23.1 µM (active).

With `Cc1ccc2c(Cl)c(C)c(N3CCCC3)nc2n1`, the max response is 1.73% (inactive).

For `CN1C(=S)N(c2cccnc2)C(=O)/C1=C\c1ccc(N(C)C)cc1`, the Potency is 15.8 µM (active).

As to `Cc1ccc(NC(=O)/C=C/c2ccc([N+](=O)[O-])s2)c(C)c1`, the Potency was 5.17 µM (active).

As for `Cc1ccc(NC(=O)CSc2ccccc2NC(=O)c2cccc(Cl)c2)cc1Cl`, the max response is -5.67% (inactive).

With `COc1ccc(OC)c(CNc2nc3ccc(C)cc3n3nnnc23)c1`, the max response is -21.9% (inactive).

For the compound `O=[N+]([O-])c1ccc(/C=C/C2=NN(c3ccccc3)C(c3ccco3)C2)o1` (stereo unspecified), the Potency is 2.59 µM (active).

With `CNC(=O)C(Sc1nc(C)nc2c1oc1ccccc12)C(C)=O` (stereo unspecified), the max response is -18.1% (inactive).

`O=C(Nc1ccc([N+](=O)[O-])cc1)C(Cc1ccccc1)N1C(=O)c2cccc3cccc(c23)C1=O` (stereo unspecified): the Potency was 12.5 µM (active).

Regarding `COc1cc(C2C(C#N)=C(N)Oc3cc(O)ccc32)cc2c1OCO2` (stereo unspecified), the max response is -28.2% (inactive).

On to `CN(C)c1ccc(C=C2SC(=S)NC2=O)cc1`, for which the Potency was 17.7 µM (active).

In the case of `O=C1c2cccc3c(N4CCCCC4)ccc(c23)C(=O)N1CCO`, the Potency is 15.8 µM (active).

For `O=C1S/C(=C/c2ccc(N3CCOCC3)o2)C(=O)N1Cc1ccc(F)cc1`, the Potency is 2.8 µM (active).

With `O=C(Cn1ncc(Cl)c(Cl)c1=O)NCC1CCCCC1`, the Potency was 15.8 µM (active).

As to `CCc1cc(/C=C/c2ccnc3ccccc23)ccc1N(C)C`, the Potency was 14.6 µM (active).

Regarding `CCOc1cc([N+](=O)[O-])cc2c1C(=O)Nc1ccccc1O2`, the max response was -12% (inactive).

Regarding `CCN(Cc1ccccc1)c1ccc(/C=C/c2nccc3ccccc23)cc1`, the Potency is 20.6 µM (active).

In the case of `O=c1c2ccccc2nc(/C=C/c2ccc([N+](=O)[O-])o2)n1CCCO`, the Potency is 3.26 µM (active).

Take `CC(C)(C)c1ccc(Cn2c(=O)cnc3ccccc32)cc1`: the max response was -25.6% (inactive).

`CC[N+](C)(C)c1ccc(/C=C/c2ccncc2)cc1`: the Potency is 4.11 µM (active).

As to `COc1cc(/C=C2\SC(=S)N(NC(=O)c3ccccc3OC)C2=O)ccc1O`, the max response was -7.76% (inactive).

Regarding `C[n+]1ccc(/C=C/c2c[nH]c3ccccc23)cc1`, the Potency is 9.2 µM (active).

For `COc1ccc2oc(=Nc3ccccc3)c(-c3nc4ccccc4[nH]3)cc2c1`, the max response was -13% (inactive).

For `CCOC(=O)C1=C(C)N=c2sc(=Cc3cc(Cl)c(OCC(=O)O)c(Cl)c3)c(=O)n2C1c1cccc(OC)c1` (stereo unspecified), the Potency is 19.8 µM (active).

On to `Cc1cc(-n2c(SCC(=O)Nc3ccc(Br)cc3)nc3n[nH]c(C)c3c2=N)ccc1Cl`, for which the max response is -24.1% (inactive).

Turning to `NC(=O)c1cccc(-c2ccnc3c2CC(C(=O)NCc2ccco2)O3)c1` (stereo unspecified), the max response is -22.9% (inactive).

In the case of `COc1ccc(/C=C2\Oc3cc(OC(=O)N4CCOCC4)ccc3C2=O)c(OC)c1`, the max response is -13.8% (inactive).

With `CN1C2CCC1/C(=C/c1cccn1C)C(=O)/C2=C\c1cccn1C`, the Potency is 16.4 µM (active).

`CC(=O)Oc1ccc(N2C(=O)c3cccc4c([N+](=O)[O-])ccc(c34)C2=O)cc1`: the max response is -15.1% (inactive).

For `Cc1ccc(NC(=O)/C(C#N)=C\c2ccc(-c3ccc(Cl)cc3)o2)c(C)c1`, the Potency is 7.31 µM (active).

With `CC(=O)Nc1ccc(S(=O)(=O)Nc2nc3ccccc3nc2Nc2ccc(N)cc2)cc1`, the max response was -0.838% (inactive).

With `CCOc1ccc(C2CC(c3c(O)c4ccccc4oc3=O)=NN2c2ccccc2)cc1OC` (stereo unspecified), the Potency is 13 µM (active).

On to `NN=C1c2ccccc2C(=O)C1C(=O)C(c1ccccc1)c1ccccc1` (stereo unspecified), for which the Potency is 7.9 µM (active).

As for `O=C(CN1c2cccc3cccc(c23)S1(=O)=O)Nc1ccc(S(=O)(=O)N2CCOCC2)cc1`, the max response was -0.998% (inactive).

On to `COc1ccc2nc3ccccc3nc2c1NC(=O)c1ccc(Cl)cc1Cl`, for which the Potency was 3.53 µM (active).

As for `Cc1ccc(-n2c(O)c(/C=C3/C(c4ccccc4)=Nc4ccccc43)c(=O)[nH]c2=O)cc1`, the max response is -12.3% (inactive).

`COc1ccc(C(=O)Nc2cc(C(C)=O)c(/C=C/N(C)C)oc2=O)cc1`: the Potency is 11.2 µM (active).

Take `CCN(CC)c1ccc2cc(-c3nc(-c4ccc(Cl)cc4Cl)cs3)c(=O)oc2c1`: the max response was -3.92% (inactive).
